# Shown are actives, neighbours in structure and some others; about 7.8% of the full set was active somewhere.
# LASV entry inh: inhibitors of Lassa virus binding or cell entry. 300,000 tested, 1.2% active. Potency, µM (titrated, usually from 37.9 µM), inactives show top-dose activity change, negative = inhibition, actives largely listed as inhibitors. Lassa virus pseudotype entry inhibition, cell reporter; calls by dose curve; tested in HEK293 cells; further: potency means the concentration at half of the fitted maximal effect; nearly all actives have a fitted effect of over 50% in size
# HCMV inh: human cytomegalovirus inhibition; HFF cells, HCMV-luciferase reporter, 72 h; active compounds read low; activity change, negative = inhibition, % at 57.5 µM; 410,000 tested, 4.5% active; AID 1259415; in the data active means activity change below about -60%; inconclusive means no clear call, values can overlap the other calls; inactive means above about -39%
#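 After 16 h attachment at 37C, HFF cells received test compound and HCMV-luciferase (1 PFU/cell); reporter luminescence read 72 h later, data normalized against buffer-only and known inhibitor Salinomycin.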
# Vaccinia Venus: vaccinia inhibition (Venus reporter) | Potency, µM (top dose mostly 36.5 µM), without a hit: top-dose activity change, negative = inhibition, usual class: inhibitors | Vaccinia virus Venus reporter expression, fluorescence | 330,000 tested, 0.46% active; calls by dose curve; tested in A549 cells; further: potency means the concentration at half of the fitted maximal effect; nearly all actives have a fitted effect of over 30% in size
# MARV entry inh: Marburg virus entry inhibition; Marburg virus pseudotyped entry inhibition, cell reporter; Potency, µM (highest dose often 37.8 µM), inactives show at the highest dose activity change, negative = inhibition, usual class: inhibitors; 300,000 tested, 1.8% active; AID 540276; calls by dose curve; tested in HEK293 cells; further: potency means the concentration at half of the fitted maximal effect
# HCV inhibitor: blocks hepatitis C virus | Huh7.5.1 HCVcc-Cre infection, luciferase reporter, 44 h | Potency, µM (doses to about 41.8 µM), without a hit: at the top dose activity change, negative = inhibition, usual class: inhibitors | 340,000 tested, 3.4% active; active means well fitted inhibition curve with a large enough effect; inconclusive means small, poorly fitted or top-dose-only effect, or another doubt; inactive means no such curve, though single readings can be large or run the other way; further: potency means the concentration at half of the fitted maximal effect
#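 Infectious HCVcc-Cre (~0.5 moi) was added to cells just after compound, with cells seeded 4 h earlier at 1,000 per well. Luciferase activity after 44 h culture reported infection; substrate was incubated 15 min at room temperature before reading.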
# Vaccinia mCherry: inhibitors of vaccinia virus infection (mCherry reporter signal); Vaccinia virus mCherry reporter infection, fluorescence; Potency, µM (series often up to 36.5 µM), for inactives: at the highest dose activity change, negative = inhibition, hits mostly inhibitors; 310,000 tested, 0.63% active; AID 720579; calls by dose curve; tested in A549 cells; further: potency means the concentration at half of the fitted maximal effect; nearly all actives have a fitted effect of over 35% in size
# An asterisk follows results filed as active; i = inactive; ? = inconclusive; . = no result given; + = active, no number; ! = not confirmed by another sample; [ ] = dose if it differs, or a comment. On the % scale 0 is the no-effect control and ±100 the full control effect.
SMILES,LASV entry inh,HCMV inh,Vaccinia Venus,MARV entry inh,HCV inhibitor,Vaccinia mCherry
COc1ccccc1N(CC(=O)Nc1cc(C)on1)S(=O)(=O)c1cccc(C(F)(F)F)c1,.,-64*,.,.,-5%,.
Cc1cccc(Oc2ccc3c(c2)Oc2ccccc2NC3=O)c1,1%[46.1 µM],16,4%,-27%[46.1 µM],.,-6%
c1ccc(-c2ccc(-c3cn4c(n3)CCC4)cc2)cc1,10µM*,-62*,-22%,7.1µM*,?,-14%
Cn1c(=NC(=O)CS(=O)(=O)c2ccccc2)sc2cc([N+](=O)[O-])ccc21,-2%,-87*,-11%,6%[46.1 µM],-12%,-4%
COc1cc(C2C3C(=O)N(Cc4ccccc4)C(=O)C3ON2c2ccccc2)cc(OC)c1OC (stereo not drawn),7%,-18,-12%,4%,-22%,.
Cc1ccc(CNc2ncnc3sc(C(=O)N4CCCC(C(N)=O)C4)c(C)c23)o1 (stereo not drawn),.,.,4%,.,.,-4%
Cc1ccc(C)c(N2CCN(C(=O)CN3CCSc4ccc(S(=O)(=O)N(C)C)cc43)CC2)c1,-20%[46.1 µM],-22,-12%,.,.,-19%
O=C(c1ccc(NS(=O)(=O)c2cccs2)cc1)N1CCCCC1,-2%,13,-22%,-2%,2.8µM*,-27%
COc1cc(NC(=O)c2cc(-c3ccc(Cl)c(Cl)c3)on2)cc(OC)c1OC,?,-18,-5%,-4%[46.1 µM],.,-18%
COc1ccc(CC(=O)Nc2nc3c(s2)CC(C)CC3)cc1 (stereo not drawn),16%[46.1 µM],16,-6%,?,.,-17%
COc1cc(C(O)CO)ccc1OS(=O)(=O)O (stereo not drawn),14%,-73*,10%,?,4%,-17%
Cc1ccc(S(=O)(=O)NCCC(=O)NNC(=O)c2ccccc2O)cc1C,-2%,-14,-21%,0%,3.2µM*,-27%
CN(C)c1ccc(NC(=O)CN2CCC(O)(c3ccccc3)CC2)cc1,-21%,-37,13%,-5%[46.1 µM],-5%,5%
CC1=C(C(=O)N(C(C)C)C(C)C)CC(CC(=O)NC2CCCCC2)C(=O)N1Cc1ccc(C(C)(C)C)cc1 (stereo not drawn),.,-88*,-20%,.,.,3%
CCc1ccc(OCC(=O)N/N=C(\C)c2ccc(O)cc2O)cc1,?,-6,-9%,?,11µM*,?
Cc1noc(C)c1S(=O)(=O)N1CCC(C(=O)NCCC2=CCCCC2)CC1,11%,-102*,-9%,?,?,-5%
CCCCCN(CCCCC)C(=O)C(CCC(=O)O)NC(=O)c1ccc(Cl)c(Cl)c1 (stereo not drawn),-1%,-61*,-9%,?,14%,-9%
CC(=O)Nc1ccc(-c2csc(NC(=O)Cc3cccc(F)c3)n2)cc1,?,-3,-22%,?,7.9µM*,?
NC(=S)N/N=C/c1ccccc1OC(=O)c1cc2ccccc2oc1=O,.,+,.,.,-9%,.
COc1ccc(-c2nc3scc(CCNS(=O)(=O)c4ccc(Oc5ccccc5)cc4)n3n2)cc1,14%[46.1 µM],-28,-21%,.,.,-15%
CCOC(=O)c1ccccc1NC(=O)CN(c1ccccc1OC)S(=O)(=O)c1ccc(C)cc1,?,-22,-7%,.,.,i
CCN1CCN(c2ncc3c(n2)CCN(Cc2cc(Br)cs2)C3)CC1,10%[46.1 µM],-7,-16%,.,.,-17%
Nc1ncnc2oc(-c3ccoc3)c(-c3ccco3)c12,.,.,-16%,.,.,?
O=C(NC1CC(=O)N(c2cccc(F)c2)C1)c1ccc(S(=O)(=O)N2CCCCC2)cc1 (stereo not drawn),-2%[46.1 µM],?,-18%,.,.,-15%
CCn1c(SCc2cccc(Br)c2)nnc1-c1nonc1NC(C)=O,9%[46.1 µM],-14,-21%,3%[46.1 µM],.,-15%
SMILES,LASV entry inh,HCMV inh,Vaccinia Venus,MARV entry inh,HCV inhibitor,Vaccinia mCherry
O=C(c1cc(-c2ccncc2)nc2ccc(Br)cc12)N1CCN(c2ccccn2)CC1,?,41,-9%,5.6µM*,-3%,.
O=C(CSc1nc(-c2ccco2)cc(C(F)(F)F)n1)Nc1ccc2c(c1)OCO2,-9%,?,?,-11%,3.5µM*,?
CCCCC[C@H](C)N1C[C@H](COCc2ccccc2)Oc2cc(N3CC[C@H](O)C3)ccc2S1(=O)=O,.,-5,3%,.,.,i
CCCCOC(=O)c1ccc(Nc2nnc(-n3nc(C)cc3C)c3ccccc23)cc1,13%[46.1 µM],-13,-23%,.,.,-18%
CCc1nn2cc(C(=O)c3cc(C)ccc3O)cnc2c1-c1ccc(F)cc1,9%,-18,-13%,?,?,-13%
C/C(=N/NC(=O)NC12CC3CC(CC(C3)C1)C2)c1ccccc1,.,-62*,.,.,?,.
Cc1cc(C)nc(/N=C(\N)Nc2cccc(OCc3ccccc3)c2)n1,.,-73*,.,.,?,.
O=C1CN(C(=O)c2ccc(S(=O)(=O)N3CCCCC3)cc2)C(c2ccc(F)cc2)c2cc(Cl)ccc2N1 (stereo not drawn),?,-4,-10%,8.9µM*,.,-17%
COc1ccc(-c2cccc(CCC(=O)N3CCN(c4cc(C)ccc4C)CC3)c2)cc1,.,?,-4%,.,?,-5%
COc1ccc(/C=N/NC(=S)Nc2cccc(C(=O)O)c2)cc1OC,?,-34,-11%,?,12%,i
CN(CC(=O)Nc1ccc(OC(F)(F)F)cc1)C(=O)c1ccc(N2CCCC2=O)cc1,.,-70*,.,.,4.5µM*,.
Cc1ccc(-n2ncc3c(SCc4cccnc4)ncnc32)c(C)c1,2.8µM*,-84*,-18%,?,11µM*,-28%
COc1ccc(S(=O)(=O)Nc2ccccc2-c2nnn(CC(=O)Nc3ccccc3OC)n2)cc1,?,-19,-21%,?,?,-7%
Cc1ccc(NC(=O)N2CCN(c3cc(-c4noc(C)n4)ccc3C)CC2)c(F)c1,?,-26,?,.,.,-26%
C=CCn1c(O)c(C(CC)=Nc2ccc3c(c2)CCC3)c(=O)[nH]c1=O,0.89µM*,50,-18%,9%,19%,-17%
COC(=O)C1=C(C)N(Cc2ccccc2)C(=NCc2ccccc2)N[C@H]1c1cccc(C(F)(F)F)c1,.,.,14µM*,.,?,?
COc1cccc(C(=O)NC(C)c2nnc3n2CCN(CC=C(C)C)CC3)c1 (stereo not drawn),.,.,-17%,.,.,-4%
O=c1[nH]c(Cl)nc2c1ncn2C1OC(CO)C(O)C1O (stereo not drawn),.,.,4%,.,.,-2%
O=C([C@@H]1C[C@@H](Sc2nc3ccccc3[nH]2)CN1Cc1ccc(Cl)cc1)N1CCN(c2ccccc2F)CC1,.,.,-22%,.,.,-10%
O=C(NCCc1ccc(Cl)cc1)c1nnc(Cc2ccc(F)cc2)o1,9%[46.1 µM],-8,-14%,-15%[46.1 µM],.,-4%
CCN1CCN(Cc2ccc(NC(=O)c3ccc(C)c(NC(=O)c4ccno4)c3)cc2C(F)(F)F)CC1,.,-4,?,.,-19%,-2%
CCC(=O)Nc1ccc(-c2nnc3c4ccccc4c(C)nn23)cc1,?,-35,7%,3%[46.1 µM],.,-2%
CCn1c2ccccc2c2cc(/C=N/NC(=O)c3ccc(O)cc3)ccc21,5µM*,-38,?,7.1µM*,18µM*,-25%
CCCCCCN1C[C@H](n2cc(-c3ccc(F)cc3)nn2)[C@@H](O)C[C@@H]1c1ccc(C)cc1,.,-81*,?,.,.,28µM*
N#CC1=C(N)OC2=C(CCc3ccccc32)C1c1ccccc1 (stereo not drawn),?,-92*,?,?,?,?
